# p53 reactivator – mutant p53 re-activation in reporter cells; H1299 p53-A138V BP100-luciferase reporter, luminescence, 24 h; Potency, µM (doses to about 92.2 µM), without a hit: at the highest dose activity change, positive = activation, actives largely listed as activators; 0.063% of 320,000 active; also: % of control where 0% means no effect; nearly all actives have a fitted effect of over 45% in size
#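 p53-null H1299 cells stably carrying temperature-sensitive p53-A138V and a BP100-luciferase reporter were pinned with compounds (4-point, 1:5 series) and held 24 hrs at 37 deg C. Luminescence was read 10 min after detection reagent.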
# ELG1 genotoxic – induces genotoxicity in HEK293T cells with luciferase-tagged ELG1. Potency, µM (highest dose often 46 µM), for the others: at the top dose activity change, positive = activation, most hits filed as activators. 1.3% of 330,000 active. AID 504466. HEK293T ELG1-luciferase reporter, luminescence, 16 h; also: % of control where 0% means no effect; nearly all actives have a fitted effect of over 60% in size
#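 Reporter readout depends on ELG1 protein level, which increases with genetic stress. After 16 hr compound exposure at 37 °C, luciferase activity was quantified using ONE-Glo.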
# SMN2 splice up – SMN2 splice variant enhancement. Potency, µM (highest dose often 46.1 µM), for inactives: at the top dose activity change, positive = activation, actives largely listed as activators. HEK293 SMN2-luciferase splicing reporter, luminescence, 30-36 h. 2.8% of 210,000 active. AID 1458; also: % of control where 0% means no effect; nearly all actives have a fitted effect of over 55% in size
#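 HEK293 cells carry an SMN2 minigene-luciferase reporter in which exon 7 inclusion puts luciferase in frame. Cells were seeded at 2000 cells/well, attached for 10-12 hours, then exposed to compounds for 30-36 hours at 37C before ONE-Glo luminescence.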
# Rab9 promoter act – activates the Rab9 promoter; Huh7 Rab9 promoter-luciferase reporter, luminescence, 24 h; Potency, µM (top dose mostly 9.22 µM), for inactives: at the top dose activation, negative = inhibition, hits mostly activators; 2.8% of 320,000 active; AID 485297; also: % of control where 0% means no effect; nearly all actives have a fitted effect of over 60% in size
#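 Cell-based reporter: Huh7 stable for Rab9 promoter-driven luciferase, plated in reduced-serum medium with 10% FBS at 1500 cells/well, compound-treated 24 h at 37 °C, luminescence read after 10 min reagent.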
# NPC1 promoter act – NPC1 promoter activation. Huh7 NPC1 promoter luciferase reporter, 24 h. Potency, µM (highest dose often 9.22 µM), for inactives: top-dose activation, hits mostly activators. 2.4% of 320,000 active; also: % of control where 0% means no effect; nearly all actives have a fitted effect of over 60% in size
#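 Huh7 reporter cells (NPC1 promoter driving luciferase) are dosed with compound for 24 h at 37 °C, 5% CO2; luciferase detection reagent is then added and luminescence measured after 10 min at ambient temperature.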
# FLuc counter – firefly luciferase modulation, counter-screen for miR-21 project; P08659; purified FLuc, Km substrates, luminescence inhibition; Potency, µM (top dose mostly 57.5 µM), for inactives: at the highest dose activity change, negative = inhibition, usual class: inhibitors; 6.9% of 360,000 active; AID 588342;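 also: plate controls were vehicle for no effect and reference inhibitor for full effect; nearly all actives have a fitted effect of over 55% in size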
# Target sequence (P08659 whole entry, looked up): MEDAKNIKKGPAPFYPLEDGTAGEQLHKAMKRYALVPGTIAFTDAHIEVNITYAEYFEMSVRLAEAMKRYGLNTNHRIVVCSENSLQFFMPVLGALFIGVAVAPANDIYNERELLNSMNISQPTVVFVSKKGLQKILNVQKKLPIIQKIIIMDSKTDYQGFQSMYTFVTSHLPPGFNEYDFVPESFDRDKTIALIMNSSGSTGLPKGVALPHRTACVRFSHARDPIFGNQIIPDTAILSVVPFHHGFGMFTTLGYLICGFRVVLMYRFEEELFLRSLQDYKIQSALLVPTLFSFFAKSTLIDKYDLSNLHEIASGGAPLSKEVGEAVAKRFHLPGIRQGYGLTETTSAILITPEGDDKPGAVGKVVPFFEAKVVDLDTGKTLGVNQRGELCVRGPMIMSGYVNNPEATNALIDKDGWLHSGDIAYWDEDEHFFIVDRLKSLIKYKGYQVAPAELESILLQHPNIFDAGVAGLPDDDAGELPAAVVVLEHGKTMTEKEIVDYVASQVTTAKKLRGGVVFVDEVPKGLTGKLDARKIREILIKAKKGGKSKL
#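 Purified P. pyralis luciferase (10nM final) with 10uM D-luciferin and 10uM ATP (Km levels) in 50mM Tris acetate pH 7.5, 10mM Mg acetate, 0.01% Tween-20, 0.05% BSA; qHTS 6-point titration, ~60 µM downward; luminescence read.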
# * hit, by the source's call; ? = inconclusive; . = not tested or not shown; ! = not active in a repeat; [ ] = remark or other dose. Hits are enriched below; roughly 7.3% of the tested compounds scored in any of these assays. Calls follow the shape of the dose curve; as a rule, active = well fitted curve in the direction sought with a large enough effect; inconclusive = small, poorly fitted or top-dose-only effect, or another doubt; inactive = no such curve, though single readings can be large; an effect the other way counts as inactive or inconclusive. Potency is read from the fitted curve at half-maximal effect.
SMILES,p53 reactivator,ELG1 genotoxic,SMN2 splice up,Rab9 promoter act,NPC1 promoter act,FLuc counter
CCC(=O)Nc1cccc(-c2ccc(N3CCC(C)CC3)nn2)c1,36%,0.73µM*,.,0.32µM*,0.32µM*,0.13µM*
c1nc(Nc2ccc(N3CCOCC3)cc2)c2ccsc2n1,7%,16%,.,?,3.2µM*,17µM*
CCCCc1cc2c(cn1)C(=O)C(C)(OC(C)=O)C(=O)C2 (configuration not stated),.,.,2%[9.22 µM],.,.,.
O=C(CSc1nc(=O)[nH]c2c1CCC2)NCc1ccc(F)cc1,.,.,.,.,.,3%
COc1cc2c(cc1NC(=O)C(C)Sc1cccc[n+]1[O-])oc1ccccc12 (configuration not stated),19%,14%,10µM*,?,?,?
O=C(Nc1nc(-c2ccccc2)cs1)c1ccco1,9%,-15%,.,?,?,15µM*
CCOC(=O)c1ccccc1NC(=O)c1cccs1,2%,0%,-13%,7%,3%,2%
COC(=O)c1ccc2[nH]c3c(c2c1)CC(C)CC3 (configuration not stated),.,?,.,11%,20%,12µM*
COc1ccc(OCC(=O)NC2CC(=O)N(c3ccc4c(c3)OCCO4)C2)cc1 (configuration not stated),.,.,.,.,.,-3%
CC(=O)Nc1sc2c(c1C#N)CCCC2,.,.,-5%,.,.,3%
CN(Cc1ccccc1)C(=O)c1ccc2c(c1)OCCO2,0%,4%,7%,4%,1%,-5%
Cc1ccc2c(N)c(C#N)sc2n1,1%,9%,?,17%,10%,6%[2.3 µM]
CC(Sc1nc2ccccc2c(=O)n1C)C(=O)Nc1ccc2c(c1)OCCO2 (configuration not stated),1%,-3%,.,-25%,-15%,-19%
CC(=O)N1N=C2c3ccccc3CCC2C1c1cccs1 (configuration not stated),-4%,-1%,.,-3%,-4%,-7%
O=C(CSc1nc2ccccc2c(=O)n1NC(=O)Cc1ccccc1)NCc1ccccc1,0%,-6%,-18%,0%,2%,2%
Cc1c(Cl)cccc1NC(=O)CSc1nc(=O)n(Cc2ccco2)c2c1CCC2,.,.,.,.,.,-16%
CCCCN(C)C(=O)c1cc2cc3ccc(OC)cc3nc2s1,49%,?,6.3µM*,0.45µM*,0.5µM*,0.76µM*
O=C(c1csc(Nc2ccccc2Cl)n1)N1CCCC1,?,20%,13µM*,?,?,?
CN1CCN(C(=O)/C(=C/c2cn(S(=O)(=O)N(C)C)c3ccccc23)NC(=O)c2ccccc2F)CC1,2%,-13%,.,-2%,0%,0%
NC(=O)C1CCN(c2nc(-c3ccc(F)cc3)cs2)CC1,-2%,0%,.,1.4µM*!,2.2µM*!,2%
CN1CCN(C(=O)N2CCNC2=O)CC1,7%,1%,11%,-2%,-1%,2%[2.3 µM]
O=C(N/N=C/c1ccc(Br)s1)c1cccnc1,1%,-1%,-2%,0%,-1%,-17%
Cc1cccc(N2CCN(C(=O)CS(=O)(=O)c3cccc4nsnc34)CC2C)c1 (configuration not stated),.,.,.,.,.,-8%
O=C(c1cc(-c2cccs2)nc2ccccc12)N1CCN(c2ccccc2O)CC1,-1%,-10%,-66%,18%,5%,21µM*
Cc1cccc(NC(c2nnc(-c3ccccc3)o2)c2ccc(F)cc2Cl)c1C (configuration not stated),.,.,.,.,.,-7%
O=C(Nc1cccc(F)c1)N1CC2(CCN(C(=O)c3cccc(F)c3)CC2)C1,.,.,10%,.,.,.
Cc1cc(C=C(C#N)C#N)c(C)n1-c1ccccc1,17%,6%,-9%,?,?,4.8µM*

# Screening data: PubChem BioAssay, National Center for Advancing Translational Sciences (NCATS)
